Compounds with a hit are over-represented: about 1.2% of the library has one in this group of screens.
EPAC2 agonist – activates human EPAC2 exchange factor | Q8WZA2 | EPAC2 activation, biochemical qHTS; response scale: 100% = 6.5 mM cAMP response | Potency, µM (series often up to 154 µM), without a hit: top-dose activation, actives largely listed as activators | 0.079% of 360,000 active; note: nearly all actives have a fitted effect of over 50% in size
Target sequence (Q8WZA2 whole entry, looked up): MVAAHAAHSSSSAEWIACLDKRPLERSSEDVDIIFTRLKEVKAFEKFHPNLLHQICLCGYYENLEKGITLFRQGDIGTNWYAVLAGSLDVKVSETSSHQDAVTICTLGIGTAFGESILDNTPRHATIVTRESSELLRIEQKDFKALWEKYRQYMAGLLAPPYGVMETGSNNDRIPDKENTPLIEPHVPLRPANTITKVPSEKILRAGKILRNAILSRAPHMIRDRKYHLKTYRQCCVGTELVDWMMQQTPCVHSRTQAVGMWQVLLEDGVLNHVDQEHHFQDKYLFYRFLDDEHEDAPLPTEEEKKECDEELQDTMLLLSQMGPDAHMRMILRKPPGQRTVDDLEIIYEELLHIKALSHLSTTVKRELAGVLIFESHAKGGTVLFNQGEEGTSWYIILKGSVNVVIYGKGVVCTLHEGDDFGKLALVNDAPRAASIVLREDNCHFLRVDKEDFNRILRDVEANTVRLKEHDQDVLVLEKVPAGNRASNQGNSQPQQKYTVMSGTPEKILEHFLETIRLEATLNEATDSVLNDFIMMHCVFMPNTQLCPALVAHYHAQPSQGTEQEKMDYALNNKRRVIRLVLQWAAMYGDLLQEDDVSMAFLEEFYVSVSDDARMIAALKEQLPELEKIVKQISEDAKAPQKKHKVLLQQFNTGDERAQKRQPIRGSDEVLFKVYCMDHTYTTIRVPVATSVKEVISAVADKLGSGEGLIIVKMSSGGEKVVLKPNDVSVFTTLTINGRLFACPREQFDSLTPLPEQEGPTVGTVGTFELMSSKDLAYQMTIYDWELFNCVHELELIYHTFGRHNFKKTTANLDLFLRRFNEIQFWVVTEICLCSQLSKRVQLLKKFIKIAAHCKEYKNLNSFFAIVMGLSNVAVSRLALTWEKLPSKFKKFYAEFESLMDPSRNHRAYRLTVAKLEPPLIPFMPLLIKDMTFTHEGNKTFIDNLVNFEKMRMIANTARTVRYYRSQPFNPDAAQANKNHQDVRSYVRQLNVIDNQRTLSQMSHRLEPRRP
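Setup: EPAC2 100 nM, labeled Rap1B complex 250 nM, free GDP 50 uM. Compound titrations pinned in, brief spin, 5 min room temperature incubation. Kinetic fluorescence read over 30 min, normalized to 6.5 mM cAMP.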
EPAC1 ag – EPAC1 (human) agonism; O95398; 0.073% of 360,000 active; AID 720707; Potency, µM (series often up to 154 µM), for the others: at the top dose activation, most hits filed as activators; EPAC1 agonist qHTS, biochemical assay; response scale: 100% = response to 6.5 mM cAMP; note: nearly all actives have a fitted effect of over 60% in size
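Compounds were pinned as a concentration titration into mixtures of EPAC1 (100 nM), BODIPY-GDP-loaded Rap1B (250 nM) and GDP (50 uM). After 5 min at room temperature, fluorescence was followed for 30 min; activity was scaled to 6.5 mM cAMP.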
EPAC1 antagonist – EPAC1 (human) antagonism; O95398; EPAC1 GEF assay, Rap1b-BODIPY-GDP exchange fluorescence; Potency, µM (series often up to 115 µM), for the others: at the highest dose activity change, negative = inhibition, actives largely listed as inhibitors; 0.14% of 360,000 active; AID 720709;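 note: plate controls were vehicle for no effect and positive control for full effect; nearly all actives have a fitted effect of over 50% in size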
EPAC2 antagonist – EPAC2 (human) antagonism. Q8WZA2. EPAC2 GEF exchange of Rap1B-BODIPY-GDP, fluorescence. Potency, µM (series often up to 114 µM), without a hit: at the highest dose activity, negative = inhibition, usual class: inhibitors. 0.18% of 360,000 active; note: % is set by controls: 0 for no effect and ±100 for the full control effect; nearly all actives have a fitted effect of over 45% in size
VDR inh – inhibitors of human vitamin D receptor | VDR-SRC2-3 peptide fluorescence polarization, 2 h | Potency, µM, for the others: max response, negative = inhibition, most hits filed as inhibitors | 0.93% of 400,000 active; note: % is set by controls: 0 for no effect and ±100 for the full control effect
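Fluorescence polarization assay measuring small-molecule disruption of VDR binding to the coregulator peptide SRC2-3. Compounds were pin-transferred (23 nl) into the reagent mix and incubated 2 h at room temperature before reading.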
USP1 inh – USP1/UAF1 (human) deubiquitinase inhibition | O94782 | recombinant USP1/UAF1, Ub-Rhodamine cleavage fluorescence | Potency, µM (series often up to 57.1 µM), for inactives: at the top dose activity change, negative = inhibition, most hits filed as inhibitors | 0.23% of 390,000 active | AID 743255; note: % is set by controls: 0 for no effect and ±100 for the full control effect; nearly all actives have a fitted effect of over 60% in size
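Step one: compound is pinned into 1nM USP1/UAF1 in HEPES pH 7.8 buffer with TCEP. Step two: 15 min room-temperature incubation. Step three: Ub-Rho (150nM final) starts cleavage, tracked by fluorescence over six one-minute reads.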
Active calls of the source: *; u = inconclusive; x = no result given; ! = repeats disagree; [ ] = another dose, or the depositor's remark. Calls come from the whole dose curve; as a rule, active = well fitted curve in the direction sought with a large enough effect; inconclusive = small, poorly fitted or top-dose-only effect, or another doubt; inactive = no such curve, though single readings can be large; an effect the other way counts as inactive or inconclusive. Potency is the fitted concentration of half-maximal effect.

SMILES	EPAC2 agonist	EPAC1 ag	EPAC1 antagonist	EPAC2 antagonist	VDR inh	USP1 inh
CCN(CC)c1ccc(N=Cc2c(O)n(CCC3=CCCCC3)c(=O)[nH]c2=O)cc1	u	5%	7%	56µM*	-11%	193%
O=C(N/N=C/C1C(=O)NC(=S)N(c2ccccc2)C1=O)c1cc(Br)c(O)c(Br)c1 (stereo not given)	-1%	10%	-21%	2%	40µM*	-16%
CC(=O)N1CC[N+](C)(C)CC1	x	x	x	x	1%	x
O=C1NC(=O)C(=Cc2ccccc2[N+](=O)[O-])C(=O)N1	-1%	-1%	3%	-1%	u	-10%
CCCCN1C(=O)/C(=C\c2ccco2)C(=O)N(CCc2ccccc2)C1=O	7%	0%	25µM*	-1%	148%	-12%
C=C1C([C@@]2(C)C(OC(C)=O)CC(=O)O[C@@](C)(COC(C)=O)C2CC(=O)OC)C(OC=O)C(OC(=O)C(OC(C)=O)C(C)CC)[C@]2(C)C(c3ccoc3)CC(=O)C12O (stereo not given in full)	x	x	x	x	0%	x
CN1C(=O)C(=Cc2ccccc2Oc2ccc(Cl)c(F)c2)C(=O)N(C)C1=O	0%	-8%	-11%	0%	28µM*	u
CCOc1ccc(N2C(=O)/C(=C\c3cccs3)C(=O)NC2=S)cc1	6%	-3%	22%	9%	6%	-20%
COP(=S)(OC)Oc1nc(Cl)c(Cl)cc1Cl	x	x	x	x	4.5µM*	x
COc1cc2c(cc1O)C[C@H]1c3c(cc(O)c(OC)c3-2)CCN1C	2%	3%	-2%	-9%	-3%	-19%
CC(C)C[C@H]1C(=O)N2CCCC2[C@]2(O)O[C@](NC(=O)[C@@H]3C=C4c5cccc6[nH]c(Br)c(c56)C[C@H]4N(C)C3)(C(C)C)C(=O)N12 (stereo not given in full)	x	x	x	x	18µM*	x
O=C(CCN1CC2CCC(CC2)C1)c1cccs1	0%	-3%	0%	0%	45µM*	-14%
C[N+](C)(C)CCCl	x	x	x	x	-5%	x
O=C1NC(=O)N(c2ccc(Br)cc2)C(=O)/C1=C/c1ccsc1	-2%	0%	-19%	4%	45µM*	-16%
CC(C)C[C@H](NC(=O)[C@H](Cc1ccccc1)NC(=O)CNC(=O)[C@@H](COC(C)(C)C)NC(=O)[C@@H](N)Cc1ccc(O)cc1)C(=O)N[C@H](C(=O)O)[C@@H](C)OC(C)(C)C	x	x	x	x	6%	x
CC(C)=CCCC1(C)C=Cc2c(O)c3c(c(CC=C(C)C)c2O1)OC12C(CC4CC1C(C)(C)OC2(C/C=C(/C)C(=O)O)C4O)C3=O (stereo not given)	x	x	x	x	50µM*	x
COc1ccccc1Cc1c(-c2ccc(C)cc2)nc2cc(C)c(Br)c(C)n12	15%	u	-20%	7%	x	x
C=CCc1cc(C=C2C(=O)N(C)C(=O)N(C)C2=O)cc(OCC)c1OCc1ccccc1	-4%	1%	-12%	-8%	u	u
COC(=O)[C@@]1(O)C[C@@H]2O[C@@]1(C)n1c3ccccc3c3c4c(c5c6ccccc6n2c5c31)C(=O)NC4	x	x	x	x	11%	x
CCCN1CCc2cc(O)cc3c2[C@H]1Cc1ccc(O)c(O)c1-3	9%	-25%	-9%	9%	5µM*!	-8%
CN1C(=O)C(=Cc2ccc(N3CCOCC3)o2)C(=O)N(C)C1=O	-10%	3%	-5%	u	0%	u
Cc1ccc(S(=O)(=O)Oc2ccccc2C=C2C(=O)NC(=O)NC2=O)cc1	0%	-2%	13%	8%	x	-23%
Cc1cccc(N2C(=O)NC(=O)/C(=C\c3cc(C)n(-c4sc5c(c4C#N)CCCC5)c3C)C2=O)c1C	-3%	12%	35µM*	-22%	16µM*	u
CN1C(=O)NC(=O)/C(=C\c2ccc([N+](=O)[O-])o2)C1=O	4%	4%	-3%	7%	u	u
O=[N+]([O-])c1cc([As](=O)(O)c2ccc(O)c([N+](=O)[O-])c2)ccc1O	-1%	-4%	10%	18µM*	-12%	-12%
C[C@H]1CC[C@@H]2[C@@H](C)[C@H]3C(C[C@H]4C5CC[C@H]6C[C@@H](O)CC[C@]6(C)C5CC[C@]34C)N2C1 (stereo not given in full)	x	x	x	x	-16%	x

High-throughput results (PubChem BioAssay)
